# Cav3 T inh – blocks human Cav3.2 T-type calcium channel; O95180; Cav3.2-expressing cells, Fluo-4 calcium fluorescence FDSS; stronger effect = lower value; B-score at 10 µM; hit rate 4% among 100,000;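 active means single-dose well whose peak fluorescence ratio is a statistical outlier from its plate by either plate-standardised score or position-corrected B-score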
# CYP2C19 inh – inhibitors of human CYP2C19. P33261. CYP2C19 Supersomes, luciferin-H EGE luminescence, 30 min. inhibition, % at 5 µM. hit rate 21% among 96,000. AID 778;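 active means CYP2C19 inhibition above a set limit at 5 µM in the primary screen, cut at about 50% in these data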;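 further: plate controls were negative control wells for no effect and 2.5 mM tranylcypromine positive control for full effect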
# Target sequence (P33261 whole entry, looked up): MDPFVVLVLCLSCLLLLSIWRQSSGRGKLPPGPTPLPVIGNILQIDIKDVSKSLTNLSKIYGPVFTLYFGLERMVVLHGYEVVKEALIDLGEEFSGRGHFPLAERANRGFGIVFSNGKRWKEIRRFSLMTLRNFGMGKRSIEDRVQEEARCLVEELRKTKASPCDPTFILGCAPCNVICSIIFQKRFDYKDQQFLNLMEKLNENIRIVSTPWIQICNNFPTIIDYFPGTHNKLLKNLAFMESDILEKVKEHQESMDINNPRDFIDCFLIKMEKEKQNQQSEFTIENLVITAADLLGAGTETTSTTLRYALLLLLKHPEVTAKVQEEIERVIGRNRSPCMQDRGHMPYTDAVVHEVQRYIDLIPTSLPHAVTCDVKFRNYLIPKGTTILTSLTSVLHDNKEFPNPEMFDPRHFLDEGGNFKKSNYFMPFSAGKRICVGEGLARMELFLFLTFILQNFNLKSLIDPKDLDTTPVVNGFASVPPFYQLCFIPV
# PTK2B oligo ant – blocks oligomerization of human Pyk2 in cells; Q14289; z-score (the deposit names both 25 µM and 10 µM); AID 1347419; hit rate 0.83% among 99,000; Q293 cells, Pyk2 FERM NanoBiT luminescence; stronger effect = lower value;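 active means Z-score of -3 or lower, scaled per plate to the spread of control and sample wells; inactive means z-score above -3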;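 further: negative z-score means lost luminescence so less FERM oligomerization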
# CYP2C19 activ – increases human CYP2C19 enzyme activity | recombinant CYP2C19, luciferin-H EGE luminescence; stronger effect = higher value; 0 = fully inhibited enzyme, 1 = untreated enzyme | activation factor at 5 µM | 96,000 tested, under 10 active | AID 1025 | P33261;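 active means activation factor of at least 2 at 5 µM in the primary screen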;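 further: 0 = wells with 2.5 mM tranylcypromine and 1 = vehicle-only wells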
# CYP2C9 inh – inhibitors of human CYP2C9; P11712; CYP2C9 Supersomes, luciferin-H conversion, luminescence; inhibition, % at 5 µM; hit rate 20% among 96,000; AID 777;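 active means blocking of liver enzyme CYP2C9 beyond about 50% at 5 µM, limit read from the data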
# CYP2C9 activ – increases human cytochrome P450 2C9 activity | hit rate 1.4% among 96,000 | P11712 | activation factor at 5 µM | recombinant CYP2C9, luciferin-H conversion, luminescence; stronger effect = higher value; factor 1 = untreated enzyme, 0 = blocked | AID 1024;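 active means activation factor of 2 or more for CYP2C9 at a 5 µM dose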;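 further: 0 = sulfaphenazole-blocked wells and 1 = vehicle-only wells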
# Active calls of the source: *; . = no result given. Shown are actives, neighbours in structure and some others; about 27% of the full set was active somewhere.
SMILES,Cav3 T inh,CYP2C19 inh,PTK2B oligo ant,CYP2C19 activ,CYP2C9 inh,CYP2C9 activ
Cc1nc2ccc(NC(=O)Cn3cnc4c3c(=O)n(C)c(=O)n4C)cc2s1,.,0.9,.,1,12.8,0.9
CCSc1ncc(C#N)c(=O)[nH]1,0.682,1.5,0.58,1,-12.1,1.1
O=c1c2ccccc2sn1-c1ccc(S(=O)(=O)N2CCCC2)cc1,-0.0624,14.6,-0.3,0.9,75.3*,0.2
CCC(=O)Nc1ccnc(-c2cccnc2)n1,0.386,64.7*,0.53,0.4,22.1,0.8
CCN(CC)CCNC(=O)c1c(C)oc2cc(Br)c(OC)cc12,1.92,11.9,0.81,0.9,27.6,0.7
CC(C)CN(C(=O)c1nn(C)c(=O)c2ccccc12)c1nc2ccccc2s1,-0.745,53.2*,1.43,0.5,77.4*,0.2
CCOC(=O)C1CCN(S(=O)(=O)c2ccc(NC(=O)OC)cc2)CC1,1.1,24.3,0.91,0.8,19.1,0.8
Cc1ccccc1NC(=O)Cn1cnc2c(oc3ccccc32)c1=O,0.79,63.8*,1.33,0.4,59.0*,0.4
COC(=O)c1cc2ccsc2n1CC(=O)N1CCCc2ccccc21,-3.02,94.6*,-1.75,0.1,93.4*,0.1
CCn1c(Cc2ccccc2)nnc1SCC(=O)Nc1nccs1,0.17,27.8,0.46,0.7,9.7,0.9
COCCCNc1oc(COc2ccc(Cl)cc2Cl)nc1C#N,-5.59*,99.1*,-1.26,0,94.4*,0.1
Cc1cccc(NC(=O)c2nc[nH]c2C(=O)N[C@@H](C)C(=O)OC(C)(C)C)c1,0.35,.,.,.,.,.
Cc1ccc(NC(=O)CN2CCCCCC2)c(Br)c1,0.539,80.3*,0.15,0.2,13.8,0.9
Cc1ccc(N(Cc2ccc([N+](=O)[O-])cc2)C(=O)c2ccco2)cc1,-6.71*,25.3,-0.33,0.7,96.1*,0
COC(=O)c1c(-c2ccc3ccccc3c2)csc1NC(=O)Cc1ccc(OC)c(OC)c1,.,48.1,-2.07,0.5,79.7*,0.2
COc1ccc(NC(=S)NCCc2c[nH]c3ccc(OC)cc23)c(OC)c1,-1.18,71.1*,0.58,0.3,61.9*,0.4
COc1ccc(-c2csc(N(Cc3ccccc3)C(=O)COc3ccc(Cl)cc3)n2)cc1,0.438,-14.8,0.22,1.1,-7.3,1.1
Cn1c(NNC(=O)c2cccc3ccccc23)cc(=O)n(C)c1=O,0.141,.,.,.,.,.
Cc1ccc(NC(=O)CN(C)S(=O)(=O)c2cccc3nsnc23)cc1,1.34,28.3,-0.05,0.7,77.0*,0.2
CCC(C)NS(=O)(=O)c1ccc(OC)c(Cl)c1Cl (configuration not stated),-2.91,69.6*,0.39,0.3,-36.5,1.4
O=C(Nc1ccccc1C(=O)NCc1cccnc1)c1ccco1,0.542,78.3*,0.12,0.2,53.6*,0.5
CSc1nsc(NC(=O)Cc2ccccc2)n1,-1.93,65.4*,1.2,0.3,29.8,0.7
COc1ccc(CCNC(=S)Nc2cc(C)ccc2C)cc1,-2.28,67.0*,0.44,0.3,53.8*,0.5
O=c1c2ccccc2sn1-c1ccc(S(=O)(=O)N2CCCCC2)cc1,0.18,.,0.98,.,.,.
O=C1C2C(c3ccccc3)CC=CC2[C@H](c2cccc([N+](=O)[O-])c2)N1Cc1ccccc1 (some centres not stated),-1.21,.,.,.,.,.
SMILES,Cav3 T inh,CYP2C19 inh,PTK2B oligo ant,CYP2C19 activ,CYP2C9 inh,CYP2C9 activ
CCOc1cc(C)nc(N2CCCC(C(=O)NCc3ccccc3F)C2)n1 (configuration not stated),-0.668,58.3*,-0.01,0.4,-20.0,1.2
Cc1ccc(S(=O)(=O)N2CCCOC2)cc1,-0.0764,40.7,-0.9,0.6,-11.0,1.1
COc1ccc(C(C)=O)c2c(O)cccc12,-0.431,87.4*,-0.83,0.1,39.4,0.6
COCCN1C=C(C(=O)OC)C(c2ccc(OC)c(OC)c2)C(C(=O)OC)=C1,0.91,-13.5,-0.01,1.1,-0.4,1
CCCn1c2c(c(O)c(C(=O)NC)c1=O)CCCC2,0.116,.,0.76,.,.,.
Cc1ncoc1C(=O)Nc1cccc(Cl)c1C,-1.8,7.2,0.41,0.9,9.2,0.9
Cn1c(SCC(=O)N2CCOCC2)nc(O)cc1=O,0.28,0.3,0.32,1,5.3,0.9
O=C(/C=C/c1ccccc1)c1ccccn1,1.43,51.2*,0.1,0.5,27.2,0.7
CCOC(=O)C1CCCN(Cc2ccccc2F)C1 (configuration not stated),0.406,75.0*,-0.1,0.3,-18.1,1.2
Cc1cc(N2C(=O)C3C4c5ccccc5C(c5ccccc54)C3C2=O)no1 (configuration not stated),.,80.0*,-1.35,0.2,59.2*,0.4
COc1cc(-c2nnc(SC(C)C(=O)Nc3c(C)n(C)n(-c4ccccc4)c3=O)o2)cc(OC)c1OC (configuration not stated),0.333,4.7,0.46,1,25.6,0.7
CC1CCN(Cc2c(C#N)c3ccccc3n2C)CC1,-1.73,80.6*,-0.74,0.2,11.9,0.9
CCN(CC)c1nc(C)c(C(C)=O)cc1C#N,-0.197,53.5*,0.03,0.5,17.4,0.8
Cn1c(Cc2cccs2)nnc1SCC(=O)N1CCc2ccccc21,-0.251,9.0,1.31,0.9,2.5,1
O=C(CSc1nnc(-c2cccnc2)n1Cc1ccco1)c1ccccc1,.,24.4,.,0.8,19.1,0.8
CCCOc1ccc(-c2nc(=S)[nH][nH]2)cc1,-0.0847,12.6,0.02,0.9,24.8,0.8
COC(=O)c1cc2c(ccn2-c2ccc(F)cc2)n1Cc1cccc(OC)c1,.,.,-1.18,.,.,.
CCC(=O)N1CCC2(CC1)Oc1ccc(F)cc1C(=O)C21CC(c2cccnc2)=NO1 (configuration not stated),0.506,.,.,.,.,.
Cc1cc(C)c(Cn2c(=O)n(CCCC(=O)NCc3ccco3)c(=O)c3ccccc32)c(C)c1,.,.,-1.4,.,.,.
O=C(CN1C(=O)NC2(CCCc3ccccc32)C1=O)NCc1ccco1 (configuration not stated),0.297,-1.4,0.1,1,78.1*,0.2
CCOC(=O)CN1C2=NCCN2c2ccccc21,0.662,-14.2,-0.19,1.1,-11.9,1.1
CC(C)(C)N(Cc1ccccc1)C(=O)c1ccc2c(c1)OCCO2,-4.32*,11.4,-1.41,0.9,21.8,0.8
